# In PubChem BioAssay (NCATS):
# Results filed as inconclusive are left out. A call without a number means that no potency is given here. Active and inactive are the calls of the source. The call rests on the fitted dose curve; in most records, active means well fitted inhibition curve with a large enough effect; inconclusive means small, poorly fitted or top-dose-only effect; inactive means flat fitted curve, though single readings scatter.
# Tested on: CP192
# Experiment: qHTS profiling for inhibitors of Plasmodium falciparum proliferation (AID 504749); further: nearly all actives have a fitted effect of over 60% in size
# Conditions: P. falciparum in erythrocytes, SYBR Green DNA, 72 h; series mostly up to 28.7 µM
# Procedure, shortened: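 P. falciparum-infected erythrocytes (0.3% parasitemia, 2.5% hematocrit) incubated with compound 72 h at 37 C, 5% CO2. Parasite DNA detected by SYBR Green after lysis, overnight at room temperature; normalised to 0.29 uM artemisinin and DMSO.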
# Potency means the concentration at half of the fitted maximal effect.
row,SMILES,Potency
1,CCCCCCCCCCCCCCCC(=O)OC[C@H](O)[C@H]1OC[C@@H](O)[C@@H]1O,inactive
2,CCCCC(=O)OCC(=O)[C@]1(O)Cc2c(O)c3c(c(O)c2[C@H](OC2CC(NC(=O)C(F)(F)F)C(O)C(C)O2)C1)C(=O)c1c(OC)cccc1C3=O (stereo not given in full),2390 nM (active)
3,C[C@H]1OC(OC2C(O)[C@@H](O)C(OC3C(O)[C@@H](O)C(O)O[C@@H]3CO)O[C@@H]2CO)[C@H](O)C(O)C1N[C@H]1C=C(CO)[C@@H](O)[C@H](O)C1O (stereo not given in full),inactive
4,CCN(CC)CC(=O)Nc1c(C)cc(C)cc1C,inactive
5,CC(=O)N[C@H]1[C@H](O[C@@H]2c3ccc(c(Cl)c3)Oc3cc4cc(c3O[C@@H]3O[C@H](CO)[C@@H](O)[C@H](O)C3C)Oc3ccc(cc3Cl)C[C@H]3NC(=O)[C@@H](N)c5ccc(O)c(c5)Oc5cc(O)cc(c5)[C@H](NC3=O)C(=O)N[C@H]4C(=O)N[C@H]3C(=O)N[C@@H]2C(=O)N[C@@H](C(=O)O)c2cc(O)cc(O[C@H]4O[C@H](CO)[C@@H](O)C(O)[C@@H]4O)c2-c2cc3ccc2O)O[C@H](CO)[C@@H](O)[C@@H]1O (stereo not given in full),inactive
6,NC(=O)c1ncn(C2OC(CO)C(O)C2O)c1N (stereo not given),inactive
7,C[C@H]1[C@@H](OC(=O)CCC(=O)O)OC2OC3(C)CC[C@H]4[C@H](C)CC[C@@H]1[C@@]24OO3 (stereo not given in full),9.5 nM (active)
8,CC1(Cn2ccnn2)[C@H](C(=O)O)N2C(=O)C[C@H]2S1(=O)=O (stereo not given in full),inactive
9,CN(C)CC/C=C1\c2ccccc2COc2ccc(CC(=O)O)cc21,inactive
10,CCCC(=O)O[C@]1(C(=O)COC(C)=O)CC[C@H]2C3C[C@H](F)C4=CC(=O)C=CC4(C)[C@@]3(F)[C@@H](O)CC21C (stereo not given in full),inactive
11,OCCN1CC(O)C(O)C(O)C1CO (stereo not given),inactive
12,COc1cc2c(cc1O)CCN[C@@]21CS[C@H]2c3c(OC(C)=O)c(C)c4c(c3C(COC1=O)N1C2C2c3c(cc(C)c(OC)c3O)CC([C@@H]1O)N2C)OCO4 (stereo not given in full),1.5 nM (active)
13,CC(CCC(=O)O)C1CCC2C3C(=O)C[C@@H]4CC(=O)CC[C@@]4(C)C3CC(=O)[C@]12C (stereo not given in full),inactive
14,C[n+]1c2cc(N)ccc2cc2ccc(N)cc21,1200 nM (active)
15,O=C(OC[C@@H]1O[C@@](O)(COC(=O)c2cccnc2)[C@H](OC(=O)c2cccnc2)[C@H]1OC(=O)c1cccnc1)c1cccnc1,inactive
16,O=[N+]([O-])O[C@H]1CO[C@H]2[C@@H]1OC[C@H]2O,inactive
17,COc1cccc(OC)c1C(=O)NC1C(=O)N2C1SC(C)(C)C2C(=O)O (stereo not given),inactive
18,NC[C@@H]1O[C@H](OC2[C@@H](CO)O[C@@H](OC3[C@H](O)[C@H](N)C[C@H](N)[C@H]3OC3O[C@H](CO)[C@@H](O)[C@H](O)[C@@H]3N)[C@H]2O)C(N)[C@H](O)[C@@H]1O (stereo not given in full),inactive
19,Cc1ccc(S(=O)(=O)NC(=O)NC(C)Cc2ccccc2)cc1 (stereo not given),inactive
20,OCCOC[C@H]1O[C@H](OCCO)[C@H](OCCO)[C@@H](OCCO)[C@@H]1OCCO (tested in a mixture with another compound),inactive

row,SMILES,Potency
1,C[S+](C)CC[C@H](N)C(=O)O,inactive
2,CC[C@@H]1/C=C(\C)C[C@H](C)C[C@H](OC)[C@H]2O[C@@](O)(C(=O)C(=O)N3CCCC[C@H]3C(=O)O[C@H](/C(C)=C/[C@@H]3CC[C@H](Cl)[C@H](OC)C3)[C@H](C)[C@@H](O)CC1=O)[C@H](C)C[C@@H]2OC,inactive
3,NC(=O)C1CC2(NC(=O)NC2=O)c2cc(F)ccc2O1 (stereo not given),inactive
4,CN1[C@@H]2CC[C@@H]1CC(OC(=O)[C@H](CO)c1ccccc1)C2 (stereo not given in full),inactive
5,CC[C@@]1(O)C[C@H](O[C@H]2C[C@@H](N(C)C)[C@@H](O[C@H]3C[C@@H](O)[C@@H](O[C@H]4CCC(=O)[C@@H](C)O4)[C@@H](C)O3)[C@@H](C)O2)c2c(cc3c(c2O)C(=O)c2c(O)cccc2C3=O)[C@H]1C(=O)OC,1070 nM (active)
6,CCCCCCCCCCCC(=O)OCC(O)C1OCC(O)C1O (stereo not given),inactive
7,C/C1=C2/[N-]C(C(CC(N)=O)[C@@]2(C)CCC(=O)NCC(C)OP(=O)([O-])O[C@H]2[C@@H](O)[C@@H](n3cnc4cc(C)c(C)cc43)O[C@@H]2CO)[C@]2(C)N=C(/C(C)=C3N=C(/C=C4N=C1C(CCC(N)=O)C\4(C)C)[C@@H](CCC(N)=O)[C@]\3(C)CC(N)=O)[C@@H](CCC(N)=O)[C@]2(C)CC(N)=O.CC(=O)O.[Co] (stereo not given in full),inactive
8,CC1(C)OC[C@@H]2O[C@@]3(C(=O)O)OC(C)(C)O[C@@H]3[C@@H]2O1,inactive
9,Cc1ccccc1N1C(=O)c2cc(N)ccc2N/C1=C\F,inactive
10,CCC(C(=O)O)C1OC(C(C)C(O)C(C)C(=O)C(CC)C2OC3(C=CC(O)C4(CCC(C)(C5CCC(O)(CC)C(C)O5)O4)O3)C(C)CC2C)C(C)CC1C (stereo not given),169 nM (active)
11,O=C1C(I)=CC(=C(c2cc(I)c(O)c(I)c2)c2ccccc2C(=O)O)C=C1I,inactive
12,NC(=O)NC(CCC(=O)O)C(=O)O (stereo not given),inactive
13,COC1CC2CCC(C)[C@](O)(O2)C(=O)C(=O)N2CCCCC2C(=O)OC(C(C)CC2CCC(O)C(OC)C2)CC(=O)C(C)/C=C(/C)C(O)C(OC)C(=O)C(C)CC(C)C=CC=C/C=C\1C (stereo not given in full),4780 nM (active)
14,CC(=O)OCC(=O)[C@@]1(O)CCC2C3C[C@H](C)C4=CC(=O)C=CC4(C)C3C(O)CC21C (stereo not given in full),inactive
15,CN[C@H](C)CCC=C(C)C,953 nM (active)
16,CC1(C)C2CC[C@]1(C)[C@@H](O)C2,inactive
17,OCC1O[C@H](Oc2ccc(O)cc2)C(O)C(O)C1O (stereo not given in full),inactive
18,Nc1nc(F)nc2c1ncn2[C@@H]1O[C@H](CO)[C@@H](O)[C@H]1O,inactive
19,CC1OC(OC2CCC3(C)C(CCC4C3CC(O)C3(C)C(C5=CC(=O)OC5)CCC43O)C2)CC(O)C1OC1CC(O)C(OC2CC(O)C(OC3OC(CO)C(O)C(O)C3O)C(C)O2)C(C)O1 (stereo not given),inactive
20,CC1OC(OCC2OC(Oc3c(-c4ccc(OCCO)c(OCCO)c4)oc4cc(OCCO)cc(O)c4c3=O)C(O)C(O)C2O)[C@@H](O)C(O)C1O (stereo not given in full),inactive
